Laboratory results taken from PubChem BioAssay (Tox21).
Inconclusive results are not listed. Calls of active or inactive are those of the source. Unless noted, calls come from the whole dose curve; as a rule, active = well fitted curve in the direction sought with a large enough effect in the repeat runs; inconclusive = weak or mixed curves; inactive = flat fitted curve, though single readings scatter.

Assays:
[1] = qHTS assay to test for compound auto fluorescence at 535 nm (green) in HEK293 cells (AID 720680)
[2] = qHTS assay to test for compound auto fluorescence at 460 nm (blue) in HEK293 cell free culture (AID 720681)
How it was run: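 Blue fluorescence (Ex 405/Em 460 nm, triamterene-equivalent) was read immediately after pin transfer of compound or DMSO into medium (DMEM, 10% FBS) without cells.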

[3] = qHTS assay to test for compound auto fluorescence at 535 nm (green) in HEK293 cell free culture (AID 720682)
How it was run: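 Intrinsic compound fluorescence is measured in culture medium containing 10% FBS, with excitation at 485 nm and detection at 535 nm, referenced to fluorescein.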

[4] = qHTS assay to test for compound auto fluorescence at 590 nm (red) in HEK293 cell free culture (AID 720683)
How it was run: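 Red-channel autofluorescence of compounds in culture medium (DMEM, 10% FBS), no cells, measured at 540/590 nm. Rose Bengal sodium is the reference fluorophore for equivalence.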

[5] = qHTS assay to test for compound auto fluorescence at 590 nm (red) in HepG2 cell free culture (AID 720684)
How it was run: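 Plate contents were MEM with 10% FBS plus test compound or DMSO, no cells. Fluorescence was recorded with 540 nm excitation and 590 nm emission.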

[6] = qHTS assay to test for compound auto fluorescence at 460 nm (blue) in HepG2 cell free culture (AID 720685)
How it was run: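 Compound (23 nL) or DMSO pinned into cell-free MEM with 10% FBS; blue fluorescence read at 405/460 nm excitation/emission, expressed as auto-fluorescence equivalency to triamterene.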

[7] = qHTS assay to test for compound auto fluorescence at 535 nm (green) in HepG2 cell free culture (AID 720686)
[8] = qHTS assay to test for compound auto fluorescence at 460 nm (blue) in HepG2 cells (AID 720687)
How it was run: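 Blue-channel autofluorescence (Ex/Em 405/460 nm, triamterene-equivalent) was measured after 1 hr compound exposure at 37 C, 5% CO2. Cells were HepG2, plated overnight at 37 C in MEM plus 10% FBS.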

[9] = biological target: Glucocorticoid receptor (Homo sapiens) (UniProt P04150); assay: qHTS assay to identify small molecule agonists of the glucocorticoid receptor (GR) signaling pathway (AID 720691; active = well fitted activation curve with a large enough effect in the signal ratio in the repeat runs, not every such curve was filed as active; the % refers to the signal ratio)
Chain of Glucocorticoid receptor (Homo sapiens) (P04150 whole entry, looked up): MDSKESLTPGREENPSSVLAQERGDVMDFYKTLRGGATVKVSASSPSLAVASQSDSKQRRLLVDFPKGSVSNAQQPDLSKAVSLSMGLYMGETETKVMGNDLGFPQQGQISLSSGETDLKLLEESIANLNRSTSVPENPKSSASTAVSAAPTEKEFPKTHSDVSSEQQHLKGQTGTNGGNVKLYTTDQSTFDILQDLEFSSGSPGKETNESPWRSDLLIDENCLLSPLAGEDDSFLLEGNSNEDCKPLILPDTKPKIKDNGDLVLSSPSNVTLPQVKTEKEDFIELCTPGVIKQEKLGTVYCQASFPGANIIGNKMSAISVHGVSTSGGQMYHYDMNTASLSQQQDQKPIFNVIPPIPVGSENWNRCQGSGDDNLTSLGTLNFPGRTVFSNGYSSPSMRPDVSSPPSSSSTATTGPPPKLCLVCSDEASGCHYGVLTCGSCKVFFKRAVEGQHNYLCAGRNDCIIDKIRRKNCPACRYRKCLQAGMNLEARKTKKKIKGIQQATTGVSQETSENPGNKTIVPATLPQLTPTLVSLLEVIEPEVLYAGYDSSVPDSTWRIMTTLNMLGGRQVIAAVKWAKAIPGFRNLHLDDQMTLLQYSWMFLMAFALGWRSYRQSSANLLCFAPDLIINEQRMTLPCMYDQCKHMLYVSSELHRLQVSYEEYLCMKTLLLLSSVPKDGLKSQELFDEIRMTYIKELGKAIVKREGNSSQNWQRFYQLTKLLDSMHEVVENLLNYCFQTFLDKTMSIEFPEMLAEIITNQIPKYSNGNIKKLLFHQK
How it was run: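 qHTS in GR-bla HeLa cells: 4 h settling at 37 C/5% CO2, 18 h compound incubation at 37 C, 2 h LiveBLAzer B/G FRET substrate at room temperature, fluorescence intensity measured.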

[10] = biological target: Glucocorticoid receptor (Homo sapiens) (UniProt P04150); assay: qHTS assay to identify small molecule antagonists of the glucocorticoid receptor (GR) signaling pathway (AID 720692; active = well fitted inhibition curve with a large enough effect in the signal ratio in the repeat runs, not every such curve was filed as active; the % refers to the signal ratio)
How it was run: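 Inhibition of glucocorticoid signalling is measured in HeLa cells with a GRE-controlled beta-lactamase reporter; cells are co-treated with compound and 5 nM dexamethasone (final) for 18 h before FRET substrate readout.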

Measured: Potency

CNC(=O)Oc1cccc2ccccc12
not listed: [9] | [10]
inactive: all other assays above

N#Cc1ccccn1
not listed: [9] | [10]
inactive: all other assays above

CCOP(=S)(OCC)Oc1cc(C)nc(C(C)C)n1
inactive: all assays above

CN(C)C(=O)Cl
inactive: all assays above

COC(C)(C)CCCC(C)C/C=C/C(C)=C/C(=O)OC(C)C (stereo not drawn)
not listed: [9] | [10]
inactive: all other assays above

Cc1ccc(O)c(C)c1
inactive: all assays above

Cc1cc(Cl)ccc1OC(C)C(=O)O (stereo not drawn)
not listed: [9] | [10]
inactive: all other assays above

CC12CC1(C)C(=O)N(c1cc(Cl)cc(Cl)c1)C2=O (stereo not drawn)
inactive: all assays above

C/C=C/c1ccc2c(c1)OCO2
not listed: [9] | [10]
inactive: all other assays above

CCSC(=O)N1CCCCCC1
not listed: [9] | [10]
inactive: all other assays above

NNc1ccccc1
not listed: [9] | [10]
inactive: all other assays above

Cc1cccc(N)c1C
inactive: all assays above

Cc1cccc(N)c1
not listed: [9] | [10]
inactive: all other assays above

Cc1cccc(C)c1N
inactive: all assays above

Oc1ccc(Cl)cc1
not listed: [9] | [10]
inactive: all other assays above

CNCC(O)c1ccc(O)cc1 (stereo not drawn)
inactive: all assays above

O=C(O)Cc1ccccc1
not listed: [9] | [10]
inactive: all other assays above

CSc1nnc(C(C)(C)C)c(=O)n1N
inactive: all assays above

Nc1ccc([As](=O)(O)O)cc1
not listed: [9] | [10]
inactive: all other assays above

O=S(=O)(O)OOS(=O)(=O)O
not listed: [9] | [10]
inactive: all other assays above

O=C(O)CCCc1ccc(N(CCCl)CCCl)cc1
not listed: [9] | [10]
inactive: all other assays above

CC(C)(C)C(=O)CCl
inactive: all assays above

CC(C)c1cccc(C(C)C)c1O
not listed: [9] | [10]
inactive: all other assays above

Nc1cccc(Cl)c1
not listed: [9] | [10]
inactive: all other assays above

CN(C)C(=O)C(c1ccccc1)c1ccccc1
not listed: [9] | [10]
inactive: all other assays above

C=CCN=C=S
not listed: [9] | [10]
inactive: all other assays above

COP(=S)(OC)Oc1ccc(SC)c(C)c1
inactive: all assays above

Nc1cc(Cl)cc(Cl)c1
not listed: [9] | [10]
inactive: all other assays above

Oc1c(Br)cc(Br)cc1Br
not listed: [9] | [10]
inactive: all other assays above

Nc1ccc(N)cc1
not listed: [9] | [10]
inactive: all other assays above

CCOc1ccc(N)cc1
inactive: all assays above

CC[N+](=O)[O-]
inactive: all assays above

CNC(=O)O/N=C/C(C)(C)S(C)(=O)=O
inactive: all assays above

CNC(=O)O/N=C/C(C)(C)SC
inactive: all assays above

Nc1ncc([N+](=O)[O-])s1
inactive: all assays above

O=P1(NCCCl)OCCCN1CCCl (stereo not drawn)
inactive: all assays above

Cc1cc(O)ccc1Cl
inactive: all assays above

O=[N+]([O-])c1cc([As](=O)(O)O)ccc1O
inactive: all assays above

Cc1ccc(N)cc1
not listed: [2] | [9] | [10]
inactive: all other assays above

Cc1cccc(C)c1NC(=O)CN1CCCC1=O
inactive: all assays above

COC(=O)Nc1cccc(OC(=O)Nc2cccc(C)c2)c1
inactive: all assays above

CCCOC(=O)c1ccccc1C(=O)OCCC
not listed: [2] | [9] | [10]
inactive: all other assays above

C=C(C)C(=O)OCC(CC)CCCC (stereo not drawn)
inactive: all assays above

O=C(O)c1cc(Oc2ccc(C(F)(F)F)cc2Cl)ccc1[N+](=O)[O-]
inactive: all assays above

Cc1ccccc1N
not listed: [2] | [9] | [10]
inactive: all other assays above

C=CC(=O)OCCCCCC(C)C
not listed: [2] | [9] | [10]
inactive: all other assays above
